The target of assay [1] is T1, 3-phosphoinositide-dependent protein kinase 1 (Homo sapiens) (UniProt O15530).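 Also: values are mean inhibition of PDK1.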
T1 sequence (whole entry): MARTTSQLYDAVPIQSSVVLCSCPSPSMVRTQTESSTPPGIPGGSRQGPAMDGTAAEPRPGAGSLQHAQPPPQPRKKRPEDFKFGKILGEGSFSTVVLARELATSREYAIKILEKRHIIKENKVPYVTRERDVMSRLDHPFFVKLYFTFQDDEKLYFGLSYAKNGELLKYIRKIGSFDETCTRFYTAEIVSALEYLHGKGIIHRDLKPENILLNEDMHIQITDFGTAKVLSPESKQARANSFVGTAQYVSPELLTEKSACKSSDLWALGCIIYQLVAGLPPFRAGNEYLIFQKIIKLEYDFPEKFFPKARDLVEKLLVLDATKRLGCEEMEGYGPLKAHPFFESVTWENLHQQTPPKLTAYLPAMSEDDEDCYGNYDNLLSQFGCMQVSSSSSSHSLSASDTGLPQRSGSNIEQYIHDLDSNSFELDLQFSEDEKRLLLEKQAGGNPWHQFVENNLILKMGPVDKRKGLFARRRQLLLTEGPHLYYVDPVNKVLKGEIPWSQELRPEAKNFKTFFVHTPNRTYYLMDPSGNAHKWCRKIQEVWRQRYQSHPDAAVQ
The following applies: at 0.1 µM.

The target in assay [2] is cAMP-dependent protein kinase catalytic subunit alpha (Homo sapiens) (UniProt P17612). The following applies: at 0.1 µM.
Assay [3] shares this target. Conditions: at 1 µM.
For assay [4], the target named is Protein kinase C alpha type (Homo sapiens) (UniProt P17252). Conditions: at 0.1 µM.
The target is the same in assay [5]. Conditions: at 1 µM.
Assay [6] deals with Protein kinase C beta type (Homo sapiens) (UniProt P05771). The following applies: at 0.1 µM.
Sequence of Protein kinase C beta type (Homo sapiens) (P05771 2-671 limits assumed): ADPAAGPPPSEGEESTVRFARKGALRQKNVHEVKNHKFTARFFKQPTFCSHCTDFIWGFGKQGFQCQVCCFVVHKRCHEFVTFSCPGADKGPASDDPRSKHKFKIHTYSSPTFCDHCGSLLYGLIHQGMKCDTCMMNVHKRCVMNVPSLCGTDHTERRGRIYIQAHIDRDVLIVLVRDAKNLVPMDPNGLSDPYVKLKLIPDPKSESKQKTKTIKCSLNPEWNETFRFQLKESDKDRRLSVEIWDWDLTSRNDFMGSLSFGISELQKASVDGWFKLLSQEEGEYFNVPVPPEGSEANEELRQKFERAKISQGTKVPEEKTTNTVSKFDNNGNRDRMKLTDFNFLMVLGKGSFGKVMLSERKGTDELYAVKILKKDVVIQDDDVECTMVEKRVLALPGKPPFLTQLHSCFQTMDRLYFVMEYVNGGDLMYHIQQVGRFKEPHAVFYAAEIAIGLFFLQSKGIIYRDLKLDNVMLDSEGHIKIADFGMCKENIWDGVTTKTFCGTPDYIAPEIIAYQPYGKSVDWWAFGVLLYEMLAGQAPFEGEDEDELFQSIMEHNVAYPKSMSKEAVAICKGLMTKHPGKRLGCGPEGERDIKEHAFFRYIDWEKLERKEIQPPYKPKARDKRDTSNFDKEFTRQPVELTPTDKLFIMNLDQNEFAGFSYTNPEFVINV
For assay [7] the target is unchanged. Conditions: at 1 µM.
In assay [8] the target is Protein kinase C eta type (Homo sapiens) (UniProt P24723). Conditions: at 0.1 µM.
Sequence of Protein kinase C eta type (Homo sapiens) (P24723 whole entry): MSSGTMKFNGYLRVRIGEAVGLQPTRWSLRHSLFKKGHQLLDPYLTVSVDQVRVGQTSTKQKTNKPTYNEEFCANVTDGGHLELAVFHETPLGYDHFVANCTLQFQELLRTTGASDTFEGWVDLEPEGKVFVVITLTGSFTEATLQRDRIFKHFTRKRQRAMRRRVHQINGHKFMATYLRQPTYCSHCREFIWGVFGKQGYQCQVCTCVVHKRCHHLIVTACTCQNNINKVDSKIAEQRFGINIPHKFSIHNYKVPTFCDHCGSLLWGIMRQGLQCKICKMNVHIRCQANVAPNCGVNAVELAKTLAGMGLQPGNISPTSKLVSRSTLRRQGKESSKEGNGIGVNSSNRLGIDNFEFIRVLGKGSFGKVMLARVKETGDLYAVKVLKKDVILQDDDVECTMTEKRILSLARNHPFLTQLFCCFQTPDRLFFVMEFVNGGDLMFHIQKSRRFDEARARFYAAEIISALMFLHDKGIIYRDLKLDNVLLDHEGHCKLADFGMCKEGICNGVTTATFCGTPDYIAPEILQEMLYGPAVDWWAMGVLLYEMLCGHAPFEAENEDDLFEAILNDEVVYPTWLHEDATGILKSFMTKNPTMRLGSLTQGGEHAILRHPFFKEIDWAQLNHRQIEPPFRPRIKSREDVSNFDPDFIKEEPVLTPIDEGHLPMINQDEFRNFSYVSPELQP
Assay [9] shares this target. Conditions: at 1 µM.
Assay [10] deals with Protein kinase C gamma type (Homo sapiens) (UniProt P05129). The following applies: at 0.1 µM.
For assay [11] the target is unchanged. Conditions: at 1 µM.
Assay [12] has as its target T2, Protein kinase C iota type (Homo sapiens) (UniProt P41743).
T2 sequence (whole entry): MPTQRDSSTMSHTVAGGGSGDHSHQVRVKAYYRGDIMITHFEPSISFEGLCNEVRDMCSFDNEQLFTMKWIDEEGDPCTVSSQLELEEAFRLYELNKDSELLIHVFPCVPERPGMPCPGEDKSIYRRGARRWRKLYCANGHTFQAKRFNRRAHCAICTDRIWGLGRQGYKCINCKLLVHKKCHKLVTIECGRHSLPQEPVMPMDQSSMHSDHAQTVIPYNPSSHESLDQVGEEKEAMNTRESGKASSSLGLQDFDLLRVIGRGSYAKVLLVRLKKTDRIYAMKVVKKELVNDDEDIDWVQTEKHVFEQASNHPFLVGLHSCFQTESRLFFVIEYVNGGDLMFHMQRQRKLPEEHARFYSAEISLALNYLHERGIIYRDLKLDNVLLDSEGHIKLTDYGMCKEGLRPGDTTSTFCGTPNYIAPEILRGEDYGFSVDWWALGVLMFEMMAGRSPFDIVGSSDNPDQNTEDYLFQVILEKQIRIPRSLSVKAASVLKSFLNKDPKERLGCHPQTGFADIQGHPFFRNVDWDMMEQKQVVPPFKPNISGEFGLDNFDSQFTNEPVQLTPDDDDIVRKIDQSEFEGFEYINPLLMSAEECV
Conditions: at 0.1 µM.

Assay [13] concerns the target T2, Protein kinase C iota type (Homo sapiens). Conditions: at 1 µM.
In assay [14] the target is Protein kinase C theta type (Homo sapiens) (UniProt Q04759). Conditions: at 0.1 µM.
Sequence of Protein kinase C theta type (Homo sapiens) (Q04759 whole entry, looked up): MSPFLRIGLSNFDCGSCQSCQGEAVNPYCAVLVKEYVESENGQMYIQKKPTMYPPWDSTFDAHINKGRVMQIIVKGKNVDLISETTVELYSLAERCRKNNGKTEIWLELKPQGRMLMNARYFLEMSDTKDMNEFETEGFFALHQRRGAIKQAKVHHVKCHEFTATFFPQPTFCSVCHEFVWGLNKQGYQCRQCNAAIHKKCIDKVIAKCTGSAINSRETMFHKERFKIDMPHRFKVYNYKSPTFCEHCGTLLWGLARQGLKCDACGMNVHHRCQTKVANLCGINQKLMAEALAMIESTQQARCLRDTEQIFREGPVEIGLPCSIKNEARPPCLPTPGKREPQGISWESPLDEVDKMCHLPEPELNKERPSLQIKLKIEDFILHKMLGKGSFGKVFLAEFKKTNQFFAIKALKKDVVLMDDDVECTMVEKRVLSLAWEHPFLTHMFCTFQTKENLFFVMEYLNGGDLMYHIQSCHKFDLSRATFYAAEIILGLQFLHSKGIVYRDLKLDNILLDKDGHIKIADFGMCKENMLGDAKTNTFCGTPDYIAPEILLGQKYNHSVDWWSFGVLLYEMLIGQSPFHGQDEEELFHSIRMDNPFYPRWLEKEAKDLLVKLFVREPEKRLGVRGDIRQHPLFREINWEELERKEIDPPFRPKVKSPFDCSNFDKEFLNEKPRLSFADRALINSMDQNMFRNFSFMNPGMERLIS
Assay [15] has the same target. Conditions: at 1 µM.
Assay [16] concerns the target Protein kinase C beta type (Homo sapiens) (UniProt P05771). The following applies: at 0.1 µM. This is another data set of the same source.
For assay [17] the target is unchanged. Conditions: at 1 µM. This is another data set of the same source.
Assay [18] has as its target T3, Serine/threonine-protein kinase D1 (Homo sapiens) (UniProt Q15139).
T3 sequence (whole entry): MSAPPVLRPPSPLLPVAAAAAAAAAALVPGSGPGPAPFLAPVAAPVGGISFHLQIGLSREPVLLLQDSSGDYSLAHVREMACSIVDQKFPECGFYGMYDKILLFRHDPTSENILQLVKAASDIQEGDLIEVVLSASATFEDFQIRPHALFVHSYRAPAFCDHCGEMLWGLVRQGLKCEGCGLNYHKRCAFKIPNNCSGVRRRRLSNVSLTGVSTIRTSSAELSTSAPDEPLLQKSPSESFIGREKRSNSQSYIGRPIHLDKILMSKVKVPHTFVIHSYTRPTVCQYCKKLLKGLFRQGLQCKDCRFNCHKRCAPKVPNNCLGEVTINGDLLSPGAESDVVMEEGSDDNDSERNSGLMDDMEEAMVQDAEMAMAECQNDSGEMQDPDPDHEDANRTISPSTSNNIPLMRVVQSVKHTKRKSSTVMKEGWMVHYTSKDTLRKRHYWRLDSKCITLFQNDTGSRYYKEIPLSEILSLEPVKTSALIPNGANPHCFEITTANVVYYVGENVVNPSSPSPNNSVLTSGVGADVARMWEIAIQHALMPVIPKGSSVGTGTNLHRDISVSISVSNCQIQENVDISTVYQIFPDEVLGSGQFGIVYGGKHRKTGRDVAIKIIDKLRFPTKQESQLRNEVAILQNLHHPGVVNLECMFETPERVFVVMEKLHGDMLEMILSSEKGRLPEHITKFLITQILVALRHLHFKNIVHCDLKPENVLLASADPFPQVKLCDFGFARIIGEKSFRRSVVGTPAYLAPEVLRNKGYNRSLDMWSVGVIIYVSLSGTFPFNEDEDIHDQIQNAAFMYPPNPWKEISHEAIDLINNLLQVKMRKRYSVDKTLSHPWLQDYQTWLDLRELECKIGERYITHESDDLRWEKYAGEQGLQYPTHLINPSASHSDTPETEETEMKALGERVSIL
Conditions: at 0.1 µM.

Assay [19] deals with T3, Serine/threonine-protein kinase D1 (Homo sapiens). Conditions: at 1 µM.
Assay [20] has as its target T4, Serine/threonine-protein kinase D2 (Homo sapiens) (UniProt Q9BZL6).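 Also: reported percent inhibition values are means, part of the GSK PKIS kinase panel screen.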
T4 sequence (whole entry): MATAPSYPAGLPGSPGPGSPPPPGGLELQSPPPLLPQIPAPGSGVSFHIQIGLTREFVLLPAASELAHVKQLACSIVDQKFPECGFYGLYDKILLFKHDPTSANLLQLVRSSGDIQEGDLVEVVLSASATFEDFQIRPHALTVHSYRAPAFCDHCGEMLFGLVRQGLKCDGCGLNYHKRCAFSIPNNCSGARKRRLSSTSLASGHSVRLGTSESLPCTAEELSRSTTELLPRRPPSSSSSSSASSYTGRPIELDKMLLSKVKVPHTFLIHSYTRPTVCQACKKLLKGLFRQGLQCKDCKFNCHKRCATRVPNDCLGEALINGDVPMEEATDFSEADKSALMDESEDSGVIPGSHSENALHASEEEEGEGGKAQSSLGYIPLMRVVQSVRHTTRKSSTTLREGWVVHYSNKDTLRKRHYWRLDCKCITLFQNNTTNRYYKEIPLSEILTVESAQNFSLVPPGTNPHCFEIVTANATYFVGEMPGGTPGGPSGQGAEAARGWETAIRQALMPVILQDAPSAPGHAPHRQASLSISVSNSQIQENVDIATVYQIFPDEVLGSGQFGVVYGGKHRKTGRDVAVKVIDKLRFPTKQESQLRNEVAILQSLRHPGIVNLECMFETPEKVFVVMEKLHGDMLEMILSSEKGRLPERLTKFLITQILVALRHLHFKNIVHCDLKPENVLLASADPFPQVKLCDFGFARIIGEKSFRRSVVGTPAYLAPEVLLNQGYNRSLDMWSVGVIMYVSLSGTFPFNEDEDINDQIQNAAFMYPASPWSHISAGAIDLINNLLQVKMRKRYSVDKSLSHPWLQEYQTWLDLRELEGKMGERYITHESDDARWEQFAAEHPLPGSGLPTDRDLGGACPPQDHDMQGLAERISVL
The following applies: at 0.1 µM.

For the compound `NC(=O)c1ccc2c(-c3ccnc(NCCCO)n3)c(-c3ccc(F)cc3)nn2c1`, the inhibition in [1] is 2.05%; in [2] it was 2.22%; in [3], 2.01%; in assay [4], 1.39%; in [5], 11%; in [6], 2.42%. The inhibition in [7] came to 17.5%; in assay [8] it was 2.29%; in assay [9], 4.92%; in assay [10] it was 3.3%; in assay [11], 7.09%; in assay [12], 1.98%. Besides, the inhibition in assay [13] was 3.92%; in assay [14], 2.7%; in assay [15], 2.63%; in assay [16], 4.8%; in assay [17], 24.3%; in assay [18] it was 6.13%. In addition, the inhibition in assay [19] was 25.5%; in [20], 7.41%.
Take `CC1=C(C(=O)Nc2ccc3[nH]ncc3c2)C(c2ccc(F)cc2)N=C(c2ccc(C(F)(F)F)nc2)N1` (stereo not given): the inhibition in assay [1] amounted to 2.62%; in assay [2], 3.58%; in assay [3], 20.9%; in [4], 1.25%; in [5] it was 2.09%; in assay [6], 0.07%. Besides, the inhibition was -0.53% in assay [7]; 2.89% in [8]; 2.1% in assay [9]; 0.54% in assay [10]; 3.28% in assay [11]; 1% in assay [12]. The inhibition in assay [13] is 1.59%; in assay [14], 1.3%; in assay [15] it was 1.01%; in assay [16] it was 4.27%; in [17] it was 0.68%; in [18], 2.04%. For the same compound, the inhibition in assay [19] is 3.26%; in assay [20], 2.6%.
In the case of `COc1cc(N2CCN(C(C)C)CC2)ccc1Nc1nc(Nc2cccc3ncccc23)c2cc[nH]c2n1`, the inhibition in assay [1] is -0.4%; in [2], 0.01%; in [3], 0.68%; in assay [4], -0.39%; in assay [5], 1.71%; in [6], -0.38%. In addition, the inhibition is 2.34% in assay [7]; -2.11% in assay [8]; -3.36% in assay [9]; -0.77% in assay [10]; 0.74% in assay [11]; -0.08% in assay [12]. Moreover, the inhibition in assay [13] was 0.58%; in assay [14], -0.84%; in assay [15], -1.07%; in [16], -0.21%; in assay [17], 0.45%; in assay [18] it was -0.17%. Further, the inhibition in assay [19] is 3.6%; in assay [20], 0.68%.
For `CN1CCC(n2cnc(-c3ccc(F)cc3)c2-c2ccnc(NCCO)n2)CC1`, the inhibition in assay [1] worked out at 1.23%; in [2] it was 2.28%; in [3] it was 4.71%; in assay [4] it was 1.14%; in [5], 6.57%; in [6], 0.78%. The inhibition in [7] came out at 5.76%; in assay [8], 3.08%; in [9] it was 2.5%; in assay [10] it was 3.49%; in assay [11], 5.6%; in assay [12], 1.02%. The inhibition came to 1.08% in [13]; 3.59% in assay [14]; 5.13% in assay [15]; 1.17% in assay [16]; 7.68% in assay [17]; 5.8% in assay [18]. Besides, the inhibition was determined as 14.6% in [19] and 4.75% in assay [20].
With `CC(C)c1ccc(-c2cc(-c3c[nH]nc3-c3ccccn3)ccn2)cc1`, the inhibition in assay [1] was 1.17%; in assay [2], 1.32%; in assay [3], 2.36%; in [4], 0.02%; in [5] it was 1.23%; in assay [6], 2.16%. For the same compound, the inhibition was 3.68% in assay [7]; 1.36% in assay [8]; 0.07% in [9]; -1.26% in assay [10]; 1.42% in [11]; -0.37% in assay [12]. The inhibition in assay [13] is 1.12%; in [14], 0.13%; in assay [15], -0.28%; in [16] it was 0.43%; in assay [17], 1.4%; in assay [18], 1.12%. The inhibition worked out at 8.61% in [19] and 1.16% in assay [20].
As to `Fc1cccc(COc2ccc(Nc3ncncc3C#Cc3ccccc3)cc2Cl)c1`, the inhibition is 3.09% in assay [1]; 2.03% in [2]; 2.57% in assay [3]; 1.03% in assay [4]; 1.01% in assay [5]; 1.01% in assay [6]. Moreover, the inhibition in assay [7] came out at 4.8%; in assay [8] it was 0.23%; in [9], 4.62%; in [10] it was 3.66%; in assay [11], 4.55%; in assay [12] it was 1.11%. Moreover, the inhibition turned out to be 0.75% in assay [13]; 3.42% in assay [14]; 4.89% in assay [15]; 0.66% in assay [16]; 1.48% in [17]; 4.73% in assay [18]. The inhibition was 7.41% in assay [19] and 5.16% in assay [20].

As a reminder, the inhibition is the relative decrease from the control value, in per cent.

The values are drawn from ChEMBL document CHEMBL1961873, “Compounds: GSK PKIS; Assays: Nanosyn kinase panel” (2012).
